Measurements from PubChem BioAssay AID1159580 (chemical genetic matrix, 2015).
Among all 5,500 compounds or so, about 2,000 (36%) were called active. Another 18% or so got no clear call; they are omitted. Cut-off read from the data, not from the text of the source: active = normalized growth mostly below about 0.91 (no sharp cut-off); inconclusive = no clear call, values can overlap the other calls; inactive = mostly above about 0.92. The list shows a part of the results.

Assay: chemical genetic growth profiling, strain panel (AID 1159580);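 note: tested at 20 µM; growth read once vehicle control cultures reached saturation at 30 °C; 1 = growth at the plate median or of vehicle wells; lower values mean less growth of the strain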
Settings: growth OD

Measured: normalized growth

COP(N)(=O)SC (configuration not stated)
inactive: S. cerevisiae deletion strains, locus YJR075W, strain HOC1, active compounds read low 1.01 | S. cerevisiae deletion strains, locus YKL009W, strain mrt4, active compounds read low 1 | S. cerevisiae deletion strains, locus YKL068W, active compounds read low 0.999 | S. cerevisiae deletion strains, locus YKL085W, strain MDH1 (second series), active compounds read low 1 | S. cerevisiae deletion strains, locus YKL085W, strain MDH1, active compounds read low 1 | S. cerevisiae deletion strains, locus YKL160W, strain elf1, active compounds read low 0.995 | S. cerevisiae deletion strains, locus YKL190W, strain CNB1, active compounds read low 1 | S. cerevisiae deletion strains, locus YKR001C, strain vps1, active compounds read low 1.03 | S. cerevisiae deletion strains, locus YKR026C, strain gcn3, active compounds read low 0.995 | S. cerevisiae deletion strains, locus YKR091W, strain srl3, active compounds read low 1 | S. cerevisiae deletion strains, locus YLL001W, strain dnm1, active compounds read low 0.981 | S. cerevisiae deletion strains, locus YLL026W, active compounds read low 0.996 | S. cerevisiae deletion strains, locus YLL041C, strain sdh2, active compounds read low 1 | S. cerevisiae deletion strains, locus YLR027C, strain aat2, active compounds read low 0.999 | S. cerevisiae deletion strains, locus YLR039C, strain RIC1, active compounds read low 1.04 | S. cerevisiae deletion strains, locus YLR058C, strain SHM2, active compounds read low 1.01 | S. cerevisiae deletion strains, locus YLR102C, strain apc9, active compounds read low 1.02 | S. cerevisiae deletion strains, locus YLR113W, strain HOG1, active compounds read low 0.963 | S. cerevisiae deletion strains, locus YLR221C, strain rsa3, active compounds read low 0.991 | S. cerevisiae deletion strains, locus YLR258W, strain gsy2, active compounds read low 1.01 | S. cerevisiae deletion strains, locus YLR262C, strain YPT6 (second series), active compounds read low 1.01 | S. cerevisiae deletion strains, locus YLR262C, strain YPT6, active compounds read low 1.02 | S. cerevisiae deletion strains, locus YLR268W, strain sec22, active compounds read low 1.01 | S. cerevisiae deletion strains, locus YLR320W, strain mms22, active compounds read low 1.01 | S. cerevisiae deletion strains, locus YLR330W, strain CHS5, active compounds read low 1 | S. cerevisiae deletion strains, locus YLR342W, strain FKS1 (second series), active compounds read low 1.03 | S. cerevisiae deletion strains, locus YLR342W, strain FKS1, active compounds read low 1.01 | S. cerevisiae deletion strains, locus YLR357W, strain rsc2, active compounds read low 1.02 | S. cerevisiae deletion strains, locus YLR370C, strain arc18, active compounds read low 1.01 | S. cerevisiae deletion strains, locus YLR371W, strain rom2, active compounds read low 1.02 | S. cerevisiae deletion strains, locus YLR384C, strain iki3, active compounds read low 1 | S. cerevisiae deletion strains, locus YLR418C, strain cdc73, active compounds read low 1.01 | S. cerevisiae deletion strains, locus YML016C, strain PPZ1, active compounds read low 0.992 | S. cerevisiae deletion strains, locus YML032C, strain rad52, active compounds read low 1.03 | S. cerevisiae deletion strains, locus YML120C, strain ndi1, active compounds read low 1 | S. cerevisiae deletion strains, locus YML124C, strain tub3, active compounds read low 1.01 | S. cerevisiae deletion strains, locus YMR058W, strain fet3, active compounds read low 1.01 | S. cerevisiae deletion strains, locus YMR078C, strain ctf18, active compounds read low 1.02 | S. cerevisiae deletion strains, locus YMR125W, strain sto1, active compounds read low 1.01 | S. cerevisiae deletion strains, locus YMR129W, active compounds read low 0.992 | S. cerevisiae deletion strains, locus YMR205C, strain PFK2, active compounds read low 1.02 | S. cerevisiae deletion strains, locus YMR223W, strain ubp8, active compounds read low 1.02 | S. cerevisiae deletion strains, locus YMR231W, strain pep5, active compounds read low 1.01 | S. cerevisiae deletion strains, locus YMR263W, strain SAP30, active compounds read low 0.994 | S. cerevisiae deletion strains, locus YMR307W, strain GAS1, active compounds read low 1.02 | S. cerevisiae deletion strains, locus YNL067W, strain RPL9B, active compounds read low 0.99 | S. cerevisiae deletion strains, locus YNL071W, strain lat1, active compounds read low 1 | S. cerevisiae deletion strains, locus YNL128W, strain TEP1, active compounds read low 0.991 | S. cerevisiae deletion strains, locus YNL153C, strain GIM3, active compounds read low 0.996 | S. cerevisiae deletion strains, locus YNL183C, strain NPR1, active compounds read low 0.985 | S. cerevisiae deletion strains, locus YNL209W, strain ssb2, active compounds read low 1 | S. cerevisiae deletion strains, locus YNL233W, strain BNI4, active compounds read low 0.992 | S. cerevisiae deletion strains, locus YNL248C, strain rpa49, active compounds read low 0.969 | S. cerevisiae deletion strains, locus YNL250W, strain rad50, active compounds read low 1.01 | S. cerevisiae deletion strains, locus YNL271C, strain bni1, active compounds read low 1.01 | S. cerevisiae deletion strains, locus YNL298W, strain CLA4, active compounds read low 1.02 | S. cerevisiae deletion strains, locus YNL307C, strain MCK1, active compounds read low 1.03 | S. cerevisiae deletion strains, locus YNL322C, strain KRE1 (second series), active compounds read low 1 | S. cerevisiae deletion strains, locus YNL322C, strain KRE1, active compounds read low 0.999 | S. cerevisiae deletion strains, locus YNR049C, strain mso1, active compounds read low 0.996 | S. cerevisiae deletion strains, locus YNR052C, strain pop2, active compounds read low 1.02 | S. cerevisiae deletion strains, locus YOL006C, strain TOP1, active compounds read low 1.03 | S. cerevisiae deletion strains, locus YOL012C, strain htz1 0.95 | S. cerevisiae deletion strains, locus YOL147C, strain pex11, active compounds read low 1.02 | S. cerevisiae deletion strains, locus YOR001W, strain rrp6, active compounds read low 0.979 | S. cerevisiae deletion strains, locus YOR061W, strain CKA2, active compounds read low 0.994 | S. cerevisiae deletion strains, locus YOR069W, strain VPS5, active compounds read low 1 | S. cerevisiae deletion strains, locus YOR070C, strain gyp1, active compounds read low 1.01 | S. cerevisiae deletion strains, locus YOR080W, strain dia2, active compounds read low 1 | S. cerevisiae deletion strains, locus YOR083W, strain WHI5, active compounds read low 0.999 | S. cerevisiae deletion strains, locus YOR106W, strain vam3, active compounds read low 0.993 | S. cerevisiae deletion strains, locus YOR136W, strain idh2, active compounds read low 1.01 | S. cerevisiae deletion strains, locus YOR144C, strain elg1, active compounds read low 1.01 | S. cerevisiae deletion strains, locus YOR184W, strain ser1, active compounds read low 1.03 | S. cerevisiae deletion strains, locus YOR231W, strain MKK1, active compounds read low 1.05 | S. cerevisiae deletion strains, locus YOR265W, strain rbl2, active compounds read low 1.01 | S. cerevisiae deletion strains, locus YOR270C, strain vph1, active compounds read low 0.987 | S. cerevisiae deletion strains, locus YOR290C, strain snf2, active compounds read low 1 | S. cerevisiae deletion strains, locus YOR316C, strain cot1, active compounds read low 1.01 | S. cerevisiae deletion strains, locus YPL051W, strain arl3, active compounds read low 1 | S. cerevisiae deletion strains, locus YPL055C, strain LGE1, active compounds read low 0.984 | S. cerevisiae deletion strains, locus YPL078C, strain atp4, active compounds read low 0.986 | S. cerevisiae deletion strains, locus YPL106C, strain sse1, active compounds read low 1 | S. cerevisiae deletion strains, locus YPL240C, strain hsp82, active compounds read low 1 | S. cerevisiae deletion strains, locus YPL241C, strain CIN2, active compounds read low 0.994 | S. cerevisiae deletion strains, locus YPL256C, strain CLN2, active compounds read low 1.06 | S. cerevisiae deletion strains, locus YPR119W, strain clb2, active compounds read low 1.01 | S. cerevisiae deletion strains, locus YPR141C, strain kar3, active compounds read low 1.01 | S. cerevisiae deletion strains, locus YPR163C, strain tif3, active compounds read low 1.02 | S. cerevisiae deletion strains, locus YPR167C, strain met16, active compounds read low 1.01 | S. cerevisiae deletion strains, strain wtn01, active compounds read low 1.01 | S. cerevisiae strains, strain wild type, active compounds read low 0.996
